Bioassay records as filed in PubChem BioAssay.
Tb PYK inh = inhibitors of Trypanosoma brucei pyruvate kinase | Potency, µM (series often up to 76.8 µM), inactives show at the highest dose activity, negative = inhibition, hits mostly inhibitors | Q57TT1 | 410,000 tested, 0.12% active | AID 624173 | TbPYK enzyme, Kinase-Glo Plus ATP luminescence, 45 min; further: nearly all actives have a fitted effect of over 50% in size
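In this concentration-response screen, enzyme-free wells defined baseline while DMSO plates tracked drift. Each reaction combined TbPYK, substrate, compound and 130 uM ADP for 45 min at room temperature. Kinase-Glo Plus luminescence gave the signal.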
Giardia FBPA inh = inhibitors of Giardia lamblia fructose-1,6-bisphosphate aldolase; AID 2451; Potency, µM (highest dose often 59.6 µM), for inactives: top-dose activity, negative = inhibition, most hits filed as inhibitors; 290,000 tested, 0.71% active; purified Giardia FBPA; further: nearly all actives have a fitted effect of over 55% in size
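Giardia FBPA (40 nM reagent) was preincubated 10 min at RT with compound (up to 57.5 uM final), then substrate plus GAPDH/TPI/NAD/arsenate coupling system with diaphorase/resazurin was added; resorufin fluorescence (525/598 nm) was read after 20 min.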
RE007 growth inh = less growth of the S. pombe RE007 Vpr strain; Potency, µM (doses to about 92.2 µM), without a hit: top-dose activity change, negative = less growth, hits mostly inhibitors; S. pombe RE007 Vpr strain, BacTiter-Glo ATP luminescence, 24 h; 360,000 tested, 0.21% active; active means well fitted falling curve with a large enough effect; inconclusive means small, poorly fitted or top-dose-only effect; inactive means no such curve, though single readings can be large or run the other way; further: nearly all actives have a fitted effect of over 50% in size
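Fission yeast RE007 carrying one integrated HIV-1 vpr copy, seeded at OD 0.01 in PMG+AL medium with 23 nL pinned compound. Grown 24 h at 30 degrees; viability read by BacTiter-Glo luminescence after 5 min.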
AmpC inh detg = blocks E. coli AmpC beta-lactamase in detergent assay. AmpC hydrolysis of nitrocefin, absorbance 480 nm, 0.01% Triton. AID 485294. Potency, µM (titrated, usually from 114 µM), inactives show at the highest dose activity change, negative = inhibition, most hits filed as inhibitors. P00811. 370,000 tested, 0.041% active;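 further: 0% = no-compound wells and -100% = no-enzyme wells; nearly all actives have a fitted effect of over 25% in size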
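20 mM phosphate pH 7.0 + 0.01% (detergent screen) or 0.0001% Triton X-100; 5.3 nM AmpC reagent; cpd preinc 15 min RT; nitrocefin (800 uM stock) to start; A480 q20 s × 4 min; Activity was normalised to no-enzyme and no-compound control wells.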
LmPK inhibitor = LmPK (Leishmania mexicana) enzyme inhibition; purified LmPK, Kinase-Glo ATP luminescence, 1 h; Potency, µM (doses to about 57.5 µM), for the others: at the highest dose activity change, negative = inhibition, most hits filed as inhibitors; 290,000 tested, 0.37% active; AID 1721
Target sequence (Q27686 whole entry, looked up): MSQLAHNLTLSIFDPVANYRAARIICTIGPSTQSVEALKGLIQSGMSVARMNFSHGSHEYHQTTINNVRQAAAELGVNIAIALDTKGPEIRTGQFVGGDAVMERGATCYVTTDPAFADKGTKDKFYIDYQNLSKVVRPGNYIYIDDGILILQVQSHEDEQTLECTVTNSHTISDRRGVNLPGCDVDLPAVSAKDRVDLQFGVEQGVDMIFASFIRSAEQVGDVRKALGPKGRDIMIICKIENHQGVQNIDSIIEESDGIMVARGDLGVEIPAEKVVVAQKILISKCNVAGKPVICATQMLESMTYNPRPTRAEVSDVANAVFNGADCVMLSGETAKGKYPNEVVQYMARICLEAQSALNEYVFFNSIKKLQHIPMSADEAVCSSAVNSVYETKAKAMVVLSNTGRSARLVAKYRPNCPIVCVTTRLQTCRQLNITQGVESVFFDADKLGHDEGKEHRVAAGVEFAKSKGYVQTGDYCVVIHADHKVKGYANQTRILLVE
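In 50 mM imidazole pH 7.2 with 7 mM MgCl2, LmPK (0.1 nM) turned over PEP (0.5 mM) and ADP (0.1 mM) for 1 h at room temperature. Luciferase read-out of ATP.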
AmpC inh no detg = blocks E. coli AmpC beta-lactamase in detergent-free assay. AmpC nitrocefin hydrolysis, absorbance 480 nm, 0.0001% Triton. AID 485341. P00811. 330,000 tested, 0.52% active. Potency, µM (doses to about 57.1 µM), for the others: at the highest dose activity change, negative = inhibition, hits mostly inhibitors;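 further: plate controls were no compound for no effect and no enzyme for full effect; nearly all actives have a fitted effect of over 20% in size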
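20 mM phosphate pH 7.0 + 0.01% (detergent screen) or 0.0001% Triton X-100; 5.3 nM AmpC reagent; cpd preinc 15 min RT; nitrocefin (800 uM stock) to start; A480 q20 s × 4 min; Activity was normalised to no-enzyme and no-compound control wells.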
Active calls of the source: *; u = inconclusive; x = no result shown; ! = not active in a repeat; [ ] = dose if it differs, or a comment. Hits are enriched below; roughly 1.4% of the tested compounds scored in any of these assays. Unless noted, the call rests on the fitted dose curve; in most records, active means well fitted curve in the direction sought with a large enough effect; inconclusive means small, poorly fitted or top-dose-only effect, or another doubt; inactive means no such curve, though single readings can be large; an effect the other way counts as inactive or inconclusive. Unless noted, on the % scale 0 is the no-effect control and ±100 the full control effect; potency means the concentration at half of the fitted maximal effect.

SMILES | Tb PYK inh | Giardia FBPA inh | RE007 growth inh | AmpC inh detg | LmPK inhibitor | AmpC inh no detg
Cn1nnnc1SCC(=O)N1c2ccccc2Sc2ccc(Cl)cc21 | -4% | -4% | 22% | 1% | 0% | 1.3µM*
CC1CCN(C(=O)CSc2c(C(C)C)cnc3c2c(=O)n(C)c(=O)n3C)CC1 | u | x | x | -8% | x | x
Cc1nn(-c2nc(-c3ccc(F)cc3)cc(C(F)(F)F)n2)c(C)c1Br | 4% | x | x | 20% | x | x
CSc1nsc(/C=C/Nc2ccc(Cl)cc2)c1C#N | -3% | -21% | -1% | -5% | -3% | 18µM*
COc1ccc(CNC(=S)Nc2ccc(-c3ccccc3)cc2)cc1 | 1% | 1% | -9% | -7% | -3% | 14µM*
CCC(C)NC(=O)CN1C(=O)c2cccc3cccc1c23 (stereo not drawn) | -21% | 11% | 1% | -6% | 0% | -2%
COc1ccc(OC)c(-c2csc(NC(=O)COC(=O)c3ccc(NC(=O)CC#N)cc3)n2)c1 | -3% | x | -7% | u | x | 25µM*
S=c1[nH]nc(-c2ccc(Cl)cc2Cl)n1-c1ccccc1 | -21% | 20% | 14% | 2% | -19% | -25%
CCc1ccc(NC(=O)Nc2cn(C)c(=O)c3ccccc23)cc1 | 4% | x | x | 2% | x | x
Fc1c(F)c(F)c(N/N=C/c2c[nH]c3ccccc23)c(F)c1F | -12% | -5% | 16µM* | 6% | -1% | -43%
O=C1CC(=O)N(CCNc2ncc(C(F)(F)F)cc2Cl)C(=O)N1 | -5% | 12% | 0% | u | -1% | 6%
Clc1ccc(-c2nc3ccc(Cl)cn3c2Cc2cccc(Cl)c2)cc1 | -6% | x | 3% | x | x | x
Cc1ccc(S(=O)(=O)N2CCc3cc(C(=O)Nc4c(C)cccc4C(C)C)ccc32)cc1 | -7% | x | x | 11% | x | x
O=[N+]([O-])c1ccc(N/N=C/c2ccc(O)c(O)c2O)c(S(=O)(=O)N2CCOCC2)c1 | u | 10µM* | -1% | -11% | -17% | -58%
O=C(/C=C\c1cn(-c2ccccc2)nc1-c1ccccc1)Nc1nccs1 | -14% | 2% | -9% | -14% | 3% | 11µM*
COc1ccc(OC)c2sc(NC(=O)c3ccc(S(=O)(=O)N4CCCC4)cc3)nc12 | 0% | x | x | 18% | x | x
Oc1ccc(NCc2ccccc2OCc2ccccc2Cl)cc1 | -5% | x | x | 3% | x | x
COc1cc(/C=N/NC(=O)C23CC4CC(CC(C4)C2)C3)cc(Br)c1O | -5% | -2%[12.9 µM] | 3% | 2% | -1% | 28µM*
CCOc1ccc(NC(=O)C(=O)NCCCn2ccnc2)cc1 | 9% | 4% | -11% | -5% | -5% | 0.16µM*
Cc1ccc(NC(=O)CSc2nn(-c3ccccc3)c(=S)s2)cc1S(=O)(=O)N(C)C | -12% | -2% | x | -19% | -4% | 28µM*
COc1cc(OC)cc(C(=O)Nc2cccc3ccccc23)c1 | 5% | -2% | 3% | 10% | 7% | -16%
Cc1ccc(NCCC(=O)c2cccs2)cc1C | 2% | 1% | 40µM* | 0% | -1% | -35%
CCc1ccc(/C=N/NC(=O)c2ccccn2)cc1 | -27% | -21% | -27% | 0% | 13µM* | -6%
CSc1ccc(CCNc2ncnc3onc(C)c23)cc1 | -5% | x | x | -6% | x | x
Cc1cccc(NC(=O)CSc2cccc3cccnc23)c1 | -7% | 8% | -12% | 3% | -1% | -30%
Cc1ccc(CNC(=O)c2ccc(Cn3c(SCc4ccc(F)cc4)nc4cccnc43)cc2)o1 | -12% | x | x | 16% | x | x
